PrPC surface inh: inhibitors of human cell surface prion protein PrPC; hit rate 0.43% among 370,000; TR-FRET read-out; AID 720596; inhibition, % at 13.8 µM; P04156; in the data active means inhibition above about 24%; further: 0% = median of the test wells and 100% = reference compound wells
DUSP3 inh: inhibitors of human VHR1 phosphatase (DUSP3) | P51452 | recombinant VHR phosphatase, pNPP absorbance | inhibition, % at 13.3 µM | hit rate 0.52% among 290,000 | AID 1654; in the data active means inhibition above about 50%
TcdB GH inh: TcdB glycohydrolase inhibition. AID 652162. hit rate 0.24% among 350,000. TcdB glycohydrolase enzymatic assay, plate reader. inhibition, % at 9.99 µM. P18177; in the data active means inhibition above about 10%
PrPC TRFRET cf: cell surface PrPC inhibition, TR-FRET confirmation; inhibition, % at 13.8 µM; cell surface PrPC level; AID 743200; hit rate 65% among 1,500; shares compounds with PrPC surface inh; in the data active means inhibition above about 25%
LD9 tox: counter-screen for PrPc inhibitors: cytotoxicity in LD9 cells; hit rate 29% among 1,500; inhibition, % at 13.8 µM; AID 743201; luminescence viability; shares compounds with PrPC surface inh; in the data active means inhibition above about 9.5%
Starred values were filed as active, the others as inactive. A selection: hits, their analogues and other compounds. The true share with any hit is near 0.82%.

How did O=[N+]([O-])c1c(Nc2ccc(O)cc2)cc(Cl)c2nonc12 do in these assays?
PrPC surface inh: 79.5*; DUSP3 inh: -2.2; TcdB GH inh: 2.6; PrPC TRFRET cf: 94.5*; LD9 tox: 99.2*

How did Cc1ccc(S(=O)(=O)Nc2cccc3c2O[C@H](CN(C)C)[C@@H](C)CN([C@@H](C)CO)C3=O)cc1 do in these assays?
TcdB GH inh: 0.1

What do the screens show for `C[C@@H]1CN([C@H](C)CO)C(=O)c2cccc(NC(=O)c3cnccn3)c2O[C@H]1CN(C)C`?
TcdB GH inh: -2.0

What do the screens show for `C/C=C/c1cnc2c(c1)C(=O)N([C@@H](C)CO)C[C@@H](C)[C@@H](CN(C)C(=O)C1CCCCC1)O2`?
TcdB GH inh: 0.0

How did CCN1[C@@H]2Cn3c(ccc(-c4ccccc4F)c3=O)[C@H]1[C@@H](C(=O)N1CCCCC1)[C@@H]2CO do in these assays?
TcdB GH inh: 1.7

Results for C[C@@H]1CCCCO[C@@H](CN(C)C(=O)Nc2ccc(C(F)(F)F)cc2)[C@@H](C)CN([C@H](C)CO)C(=O)c2cc(NC(=O)C3CCCCC3)ccc2O1 ?
TcdB GH inh: -0.2

How did CC(C)CC(N)c1csc(Nc2ncccn2)n1 (configuration not stated) do in these assays?
PrPC surface inh: 41.5*; TcdB GH inh: 0.5; PrPC TRFRET cf: 50.1*; LD9 tox: -1.3

What do the screens show for `CNC[C@H]1Oc2ncc(-c3ccccc3C)cc2C(=O)N([C@@H](C)CO)C[C@H]1C`?
TcdB GH inh: 0.2

Results for CCC(=O)N1[C@@H](CO)[C@@H](c2ccccc2)C12CN(C(=O)c1ccc3c(c1)OCO3)C2 ?
TcdB GH inh: 0.3

Results for COCc1cc(C)nc(SCc2ccccc2Cl)c1C#N ?
PrPC surface inh: 25.2*; DUSP3 inh: 44.5; TcdB GH inh: -0.3; PrPC TRFRET cf: 6.5; LD9 tox: -4.1

Results for Cc1noc(C)c1S(=O)(=O)Nc1ccc2c(c1)C(=O)N([C@H](C)CO)C[C@@H](C)[C@H](CN(C)CC1CCCCC1)OCCCC[C@@H](C)O2 ?
TcdB GH inh: -2.0

Results for COc1ccccc1S(=O)(=O)N(C)C[C@H]1OCc2ccccc2-c2ccccc2C(=O)N([C@H](C)CO)C[C@@H]1C ?
TcdB GH inh: 1.0

How did C[C@@H]1C[C@H]2O[C@@H]2/C=C\C=C\C(=O)Cc2cc(O)cc(O)c2C(=O)O1 do in these assays?
PrPC surface inh: 81.2*; PrPC TRFRET cf: 47.7*; LD9 tox: 61.2*

Results for CCC(=O)Nc1ccc2c(c1)C(=O)N(C)[C@H]1CC[C@H](CC(=O)NCC3CC3)O[C@@H]1CO2 ?
TcdB GH inh: 0.7

What do the screens show for `CC(=O)Nc1ccc(S(=O)(=O)NCc2ccc3[nH]c(C)cc3c2)cc1`?
PrPC surface inh: 5.1; DUSP3 inh: -1.9; TcdB GH inh: -2.0

How did Cc1ccc(C(C)C)c(OCc2ccc(C(=O)N/N=C/c3ccc(C(=O)O)cc3)cc2)c1 do in these assays?
PrPC surface inh: 6.9; DUSP3 inh: 7.4; TcdB GH inh: 0.3

How did COC(=O)c1c(NC(=O)c2ccc([N+](=O)[O-])o2)sc2c1CCN(C(C)C)C2 do in these assays?
PrPC surface inh: 13.0; DUSP3 inh: 11.0; TcdB GH inh: 1.4

Results for O=C(O)c1cc(-c2cccs2)nc2ccc(Br)cc12 ?
PrPC surface inh: 40.3*; DUSP3 inh: 16.5; TcdB GH inh: 2.6; PrPC TRFRET cf: 77.9*; LD9 tox: -5.2

What do the screens show for `CCC(=O)Nc1ccc2c(c1)OC[C@H](C)N(C(=O)NC(C)C)C[C@@H](C)[C@H](OC)CN(C)C2=O`?
TcdB GH inh: 8.6

What do the screens show for `COC1OC(COC(=O)c2ccccc2)C(OC(=O)c2ccccc2)C1OC(=O)c1ccccc1` (configuration not stated)?
PrPC surface inh: 8.4; TcdB GH inh: 0.4

How did C(=N\Nc1nn[nH]n1)/c1ccccc1 do in these assays?
PrPC surface inh: 1.6; DUSP3 inh: 34.7; TcdB GH inh: -0.5

How did COc1cccc(-c2nc(NCc3cccnc3)c3ccccc3n2)c1O do in these assays?
PrPC surface inh: -4.0; DUSP3 inh: 16.5; TcdB GH inh: 0.9

Results for O=c1c(Cc2ccc(Cl)cc2)c(O)ccn1Cc1ccccc1 ?
PrPC surface inh: 5.4; DUSP3 inh: 41.6

Results for S=c1nc[nH]c2c1[nH]c1ccc(Cl)cc12 ?
PrPC surface inh: 42.6*; DUSP3 inh: -11.5; TcdB GH inh: -0.1; PrPC TRFRET cf: 131.5*; LD9 tox: 6.6

Results for COCCN(C(=O)COC(=O)c1ccccc1Nc1ccccc1)c1c(N)n(Cc2ccccc2)c(=O)[nH]c1=O ?
PrPC surface inh: -5.4; TcdB GH inh: 5.1

Results for O=C(O)CSc1ncnc2sc3c(c12)CCC3 ?
PrPC surface inh: 46.6*; DUSP3 inh: 35.7; PrPC TRFRET cf: 50.4*; LD9 tox: -4.8

What do the screens show for `Cn1c(CNC(=O)C2CCCCC2)cc2cc(Cl)ccc21`?
PrPC surface inh: 30.8*; DUSP3 inh: 3.6; TcdB GH inh: -0.3; PrPC TRFRET cf: 35.0*; LD9 tox: -5.3

What do the screens show for `CC1CCCC(C)N1CCCNC(=O)C1CCCN(c2ncnc3c2nc2n3CCCCC2)C1` (configuration not stated)?
PrPC surface inh: -8.2; DUSP3 inh: 42.7; TcdB GH inh: 1.1

What do the screens show for `Fc1ccc(NC(=S)Nc2nccs2)cc1`?
PrPC surface inh: 31.7*; DUSP3 inh: 12.3; TcdB GH inh: 0.5; PrPC TRFRET cf: 19.9; LD9 tox: 5.0

How did NS(=O)(=O)c1ccc(CNS(=O)(=O)c2ccc3ccccc3c2)cc1 do in these assays?
PrPC surface inh: -1.3; DUSP3 inh: 10.5; TcdB GH inh: -1.2

What do the screens show for `COc1ccc(S(=O)(=O)Nc2ccc3c(c2)CC(=O)N([C@H](C)CO)C[C@@H](C)[C@H](CN(C)S(=O)(=O)c2ccc(C)cc2)O3)cc1`?
TcdB GH inh: -0.4

How did NS(=O)(=O)c1ccc(CCNC(=O)CCCCCn2c(=S)[nH]c3ccc(Br)cc3c2=O)cc1 do in these assays?
PrPC surface inh: 24.9*; DUSP3 inh: 14.7; TcdB GH inh: 0.8; PrPC TRFRET cf: 37.0*; LD9 tox: -4.0

How did COc1ccc(-n2nc(C(=O)NCC(=O)N3CCOCC3)c3ccccc3c2=O)c(OC)c1 do in these assays?
PrPC surface inh: -2.8; DUSP3 inh: -15.3; TcdB GH inh: 1.2

What do the screens show for `CCOC(CCn1ccc(O)c(Cc2ccc(Cl)cc2)c1=O)OCC`?
PrPC surface inh: 35.0*; DUSP3 inh: -5.3; TcdB GH inh: -0.9; PrPC TRFRET cf: 11.2; LD9 tox: -1.2

Results for Cn1c(CCNC(=O)C2CCCCC2)nc2cc([N+](=O)[O-])ccc21 ?
PrPC surface inh: -15.8; DUSP3 inh: 16.6; TcdB GH inh: 2.5

Source: PubChem BioAssay
